Measurements taken from PubChem BioAssay (EPA / NIEHS).
Several values for one entry are separate records, joined by “and”; a condition that tells them apart may be missing. Equal values may be shown once. Records with an inconclusive call do not appear. Activity calls are given as the source filed them. Rule for the calls, unless noted: active = hit-call score of the fitted dose curve at least 0.9, where 1 is the maximum; inconclusive = response in the unintended direction; inactive = score below 0.9.

Each molecule was assayed against human CYP1A2, CYP1A2 (gene 1544) (UniProt P05177) (assay: NVS_ADME_hCYP1A2: NovaScreen (NVS) CYP450-related Enzyme Activity (ADME) Assay for human CYP1A2 (AID 2283102);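 for AC50: fluorescence from turnover of a fluorogenic substrate by recombinant insect-cell CYP1A2; potency for inhibition since loss of fluorescence marks reduced CYP1A2 activity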).
Sequence of human CYP1A2, CYP1A2 (gene 1544) (P05177 whole entry, looked up): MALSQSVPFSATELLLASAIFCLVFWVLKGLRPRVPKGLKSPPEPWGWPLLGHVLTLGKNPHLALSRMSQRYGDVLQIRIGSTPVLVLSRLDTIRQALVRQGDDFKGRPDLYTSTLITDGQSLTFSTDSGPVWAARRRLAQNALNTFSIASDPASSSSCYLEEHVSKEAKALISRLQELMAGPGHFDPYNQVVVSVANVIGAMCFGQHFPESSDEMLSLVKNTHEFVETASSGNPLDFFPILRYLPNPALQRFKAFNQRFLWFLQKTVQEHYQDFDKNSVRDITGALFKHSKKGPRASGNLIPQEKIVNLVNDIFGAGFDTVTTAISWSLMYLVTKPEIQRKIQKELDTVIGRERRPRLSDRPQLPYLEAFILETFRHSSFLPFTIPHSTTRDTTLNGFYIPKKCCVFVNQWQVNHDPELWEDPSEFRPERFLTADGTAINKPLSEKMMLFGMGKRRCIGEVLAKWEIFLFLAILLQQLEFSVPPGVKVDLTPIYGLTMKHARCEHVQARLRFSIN
Outline: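 Inhibition scored as decrease in fluorescent product versus acetonitrile negative control. Enzyme: insect-cell recombinant human CYP1A2, substrate-specific, cell-free. Reading at 0.5 h; 10 uM duplicate initial screen with positive and negative controls on every plate.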
In the case of `CCOP(=S)(OCC)Oc1ccc([N+](=O)[O-])cc1`, the AC50 is reported as 2.2 µM (active).
For `Nc1c(Cl)cc([N+](=O)[O-])cc1Cl`, the AC50 was 2.28 µM (active).
In the case of `CCOP(=O)(NC(C)C)Oc1ccc(SC)c(C)c1` (stereo not drawn), the AC50 is reported as 4.84 µM (active).
With `CN(C)C(=O)Nc1cccc(C(F)(F)F)c1` the AC50 was 5.3 µM (active).
`CCC(CC)Nc1c([N+](=O)[O-])cc(C)c(C)c1[N+](=O)[O-]` was tested, and the outcome was “inactive”.
With `CCCCOC(=O)c1ccccc1C(=O)O` the outcome was “inactive”.
In the case of `CNc1cnn(-c2cccc(C(F)(F)F)c2)c(=O)c1Cl`, the AC50 is reported as 5.43 µM (active).
`CCOP(=S)(OCC)Oc1ccc2c(C)c(Cl)c(=O)oc2c1` was tested, and the AC50 was 1.17 µM (active).
`CCCCSP(=O)(SCCCC)SCCCC` was tested, and the AC50 was 8.52 µM (active).
For `C#CC(C)(C)NC(=O)c1cc(Cl)cc(Cl)c1`, the AC50 was 10 µM (active).
In the case of `CSc1nc(NC(C)C)nc(NC(C)C)n1`, the AC50 is reported as 5.92 µM (active).
For `Cc1cc(C2CC2)nc(Nc2ccccc2)n1`, the AC50 was 2.87 µM (active).
For `FC(F)C(F)(F)OCC(Cn1cncn1)c1ccc(Cl)cc1Cl` (stereo not drawn), the AC50 was 4.85 µM (active).
In the case of `CCC(=O)Nc1ccc(Cl)c(Cl)c1`, the AC50 is reported as 2.03 µM (active).
With `O=[N+]([O-])c1cc(C(F)(F)F)c(Cl)c([N+](=O)[O-])c1Nc1ncc(C(F)(F)F)cc1Cl` the outcome was “inactive”.
`CCOC(=O)CC(SP(=O)(OC)OC)C(=O)OCC` (stereo not drawn) was tested, and the outcome was “inactive”.
For `CCCOCC(=Nc1ccc(Cl)cc1C(F)(F)F)n1ccnc1`, the AC50 was 7.01 µM (active).
For `CC(COc1ccc(Oc2ccccc2)cc1)Oc1ccccn1` (stereo not drawn), the outcome was “inactive”.
In the case of `CCCSP(=O)(OCC)Oc1ccc(Br)cc1Cl` (stereo not drawn), the AC50 is reported as 5.19 µM (active).

These molecules were tested against Cytochrome P450 2C18 (Homo sapiens) (UniProt P33260) (assay: NVS_ADME_hCYP2C18: NovaScreen (NVS) CYP450-related Enzyme Activity (ADME) Assay for human CYP2C18 (AID 2283103; active = hit-call score of the fitted dose curve at least 0.9, where 1 is the maximum; inactive = score below 0.9)).
Sequence of Cytochrome P450 2C18 (Homo sapiens) (P33260 whole entry, looked up): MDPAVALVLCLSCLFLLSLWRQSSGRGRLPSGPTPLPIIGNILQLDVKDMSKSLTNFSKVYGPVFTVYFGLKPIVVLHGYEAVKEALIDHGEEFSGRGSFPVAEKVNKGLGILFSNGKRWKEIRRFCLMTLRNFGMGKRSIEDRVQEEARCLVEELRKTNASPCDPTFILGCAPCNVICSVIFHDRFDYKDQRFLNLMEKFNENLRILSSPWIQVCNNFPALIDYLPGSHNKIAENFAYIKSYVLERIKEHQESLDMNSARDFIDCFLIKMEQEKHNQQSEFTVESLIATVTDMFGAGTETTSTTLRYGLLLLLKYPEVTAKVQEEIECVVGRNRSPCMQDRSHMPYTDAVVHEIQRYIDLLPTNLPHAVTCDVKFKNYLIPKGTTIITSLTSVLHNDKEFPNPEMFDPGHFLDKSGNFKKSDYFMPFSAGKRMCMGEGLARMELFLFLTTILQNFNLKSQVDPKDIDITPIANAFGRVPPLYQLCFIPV
Outline: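 Enzyme activity measured by fluorescence 0.5 h after compound addition, using recombinant CYP2C18 and a specific substrate. Actives from duplicate 10 uM screening were retested in concentration series (top 20 uM); acetonitrile served as negative baseline.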
`CCOP(=S)(OCC)Oc1ccc([N+](=O)[O-])cc1` was tested, and the AC50 was 1.95 µM (active).
`S=C1NCCN1` was tested, and the outcome was “inactive”.
In the case of `CCOP(=S)(OCC)Oc1ccc2c(C)c(Cl)c(=O)oc2c1`, the AC50 is reported as 0.734 µM (active).
With `C#CC(C)(C)NC(=O)c1cc(Cl)cc(Cl)c1` the AC50 was 2.67 µM (active).
In the case of `FC(F)C(F)(F)OCC(Cn1cncn1)c1ccc(Cl)cc1Cl` (stereo not drawn), the AC50 is reported as 0.915 µM (active).
With `CC(C1CC1)C(O)(Cn1cncn1)c1ccc(Cl)cc1` (stereo not drawn) the AC50 was 3.26 µM (active).
In the case of `C#CCC1=C(C)C(OC(=O)C2C(C=C(C)C)C2(C)C)CC1=O` (stereo not drawn), the AC50 is reported as 7.41 µM (active).
With `C[Si](Cn1cncn1)(c1ccc(F)cc1)c1ccc(F)cc1` the AC50 was 0.645 µM (active).
In the case of `CCOC(=O)CC(SP(=O)(OC)OC)C(=O)OCC` (stereo not drawn), the outcome is reported as “inactive”.
For `CCCOCC(=Nc1ccc(Cl)cc1C(F)(F)F)n1ccnc1`, the AC50 was 4.78 µM (active).
With `CCCSP(=O)(OCC)Oc1ccc(Br)cc1Cl` (stereo not drawn) the AC50 was 3.45 µM (active).

These molecules were tested against human CYP2C8, CYP2C8 (gene 1558) (UniProt P10632) (assay: NVS_ADME_hCYP2C8: NovaScreen (NVS) CYP450-related Enzyme Activity (ADME) Assay for human CYP2C8 (AID 2283104; active = hit-call score of the fitted dose curve at least 0.9, where 1 is the maximum; inactive = score below 0.9)).
Sequence of human CYP2C8, CYP2C8 (gene 1558) (P10632 whole entry, looked up): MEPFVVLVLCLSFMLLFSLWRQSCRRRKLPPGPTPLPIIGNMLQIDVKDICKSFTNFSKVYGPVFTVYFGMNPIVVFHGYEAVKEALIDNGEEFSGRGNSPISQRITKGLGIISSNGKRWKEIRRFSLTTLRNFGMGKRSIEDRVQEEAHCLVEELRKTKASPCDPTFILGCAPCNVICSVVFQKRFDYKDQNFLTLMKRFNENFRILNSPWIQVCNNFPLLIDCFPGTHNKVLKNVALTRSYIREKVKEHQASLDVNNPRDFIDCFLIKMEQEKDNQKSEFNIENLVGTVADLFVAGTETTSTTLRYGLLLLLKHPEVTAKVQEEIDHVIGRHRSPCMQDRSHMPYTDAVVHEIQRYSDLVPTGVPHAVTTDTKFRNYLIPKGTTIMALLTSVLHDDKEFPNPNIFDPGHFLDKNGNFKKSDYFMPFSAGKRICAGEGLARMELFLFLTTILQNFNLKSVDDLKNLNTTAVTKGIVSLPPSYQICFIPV
Procedure: NVS_ADME_hCYP2C8 is a biochemical, single-readout assay that uses extracted gene-proteins in a cell-free assay. Measurements were taken 0.5 hour after chemical dosing in a 96-well plate.NVS_ADME_hCYP2C8 is one of one assay component(s) measured or calculated from the NVS_ADME_hCYP2C8 assay. It is designed to make measurements of enzyme activity, a form of enzyme reporter, as detected with fluorescence intensity signals by Fluorescence technology.Data from the assay component NVS_ADME_hCYP2C8 was analyzed into 1 assay endpoint. This assay endpoint, NVS_ADME_hCYP2C8, was analyzed in the positive analysis fitting direction relative to Acetonitrile as the negative control and baseline of activity. Using a type of enzyme reporter, loss-of-signal activity can be used to understand changes in the enzymatic activity as they relate to the gene CYP2C8. Furthermore, this assay endpoint can be referred to as a primary readout, because this assay has produced multiple assay endpoints where this one serves a enzymatic activity function. To generalize the intended target to other relatable targets, this assay endpoint is annotated to the cyp intended target family, where the subfamily is xenobiotic metabolism.
Binding assays used specific radioligands (tritiated, iodinated) with non-radioactive competitive displacement ligands in agonist or antagonist protocols (as indicated) and various reference compounds and inhibitors to titrate specific binding to receptors and transporters. Most enzyme assays (CYPs, kinases, phosphatases, proteases, HDACs) used recombinant protein and specific substrates (fluorescence mostly, some colorimetric and radioactive) and inhibitors, followed by a biochemical separation of substrate and product. All assays for the biochemical HTS were initially run in duplicate at a single concentration (10 uM for CYP450 assays and 25 uM for all others). Assay-chemical combinations meeting a pre-defined threshold (e.g., 30% inhibition and other criteria defined below) were then run in singleton concentration-response format with maximum concentration of 20 uM for CYPs and 50 uM for all others. Each assay was run with positive and negative controls, and concurrent controls on every plate. The follow-up (secondary) screen tested active chemical-pairs in concentration series, as well as a few additional assays not tested in the primary screen, some selected negative inactives, and several cases re-run in the concentration series for confirmatory purposes.
`CCCCOC(=O)c1ccccc1C(=O)O` was tested, and the outcome was “inactive”.
In the case of `CCOP(=S)(OCC)Oc1ccc2c(C)c(Cl)c(=O)oc2c1`, the outcome is reported as “inactive”.
With `C#CCC1=C(C)C(OC(=O)C2C(C=C(C)C)C2(C)C)CC1=O` (stereo not drawn) the outcome was “inactive”.
With `CCOC(=O)CC(SP(=O)(OC)OC)C(=O)OCC` (stereo not drawn) the outcome was “inactive”.
For `CCCOCC(=Nc1ccc(Cl)cc1C(F)(F)F)n1ccnc1`, the AC50 was 3.77 µM (active).

What follows are molecules tested against human CYP2J2, CYP2J2 (gene 1573) (UniProt P51589) (assay: NVS_ADME_hCYP2J2: NovaScreen (NVS) CYP450-related Enzyme Activity (ADME) Assay for human CYP2J2 (AID 2283106)).
Sequence of human CYP2J2, CYP2J2 (gene 1573) (P51589 whole entry, looked up): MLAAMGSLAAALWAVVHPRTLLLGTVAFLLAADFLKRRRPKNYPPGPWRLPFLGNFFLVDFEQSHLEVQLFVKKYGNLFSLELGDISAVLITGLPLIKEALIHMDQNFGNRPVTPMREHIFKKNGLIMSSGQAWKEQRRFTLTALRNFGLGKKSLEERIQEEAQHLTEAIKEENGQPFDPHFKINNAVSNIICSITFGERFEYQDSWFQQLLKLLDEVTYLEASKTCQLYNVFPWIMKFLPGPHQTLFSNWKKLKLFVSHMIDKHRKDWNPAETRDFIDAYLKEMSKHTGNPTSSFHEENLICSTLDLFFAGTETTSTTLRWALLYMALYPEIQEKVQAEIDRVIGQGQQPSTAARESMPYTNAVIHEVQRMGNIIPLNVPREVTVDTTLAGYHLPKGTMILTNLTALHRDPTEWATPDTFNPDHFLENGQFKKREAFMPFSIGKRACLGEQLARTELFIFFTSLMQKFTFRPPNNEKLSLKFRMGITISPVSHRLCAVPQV
Outline: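 Chemicals were first tested at 10 uM in duplicate, and hits meeting criteria such as 30% inhibition were run in singleton concentration series with a 20 uM top concentration. Enzyme activity of recombinant CYP2J2 was measured by fluorescence after 1 h, relative to acetonitrile.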
`CCOP(=S)(OCC)Oc1ccc([N+](=O)[O-])cc1` was tested, and the AC50 was 0.609 µM (active).
In the case of `CCOP(=S)(OCC)Oc1ccc2c(C)c(Cl)c(=O)oc2c1`, the AC50 is reported as 0.0646 µM (active).
For `C#CC(C)(C)NC(=O)c1cc(Cl)cc(Cl)c1`, the AC50 was 1.34 µM (active).
In the case of `CSc1nc(NC(C)C)nc(NC(C)C)n1`, the outcome is reported as “inactive”.
With `C#CCC1=C(C)C(OC(=O)C2C(C=C(C)C)C2(C)C)CC1=O` (stereo not drawn) the AC50 was 10 µM (active).
`C[Si](Cn1cncn1)(c1ccc(F)cc1)c1ccc(F)cc1` was tested, and the outcome was “inactive”.
`CCCOCC(=Nc1ccc(Cl)cc1C(F)(F)F)n1ccnc1` was tested, and the AC50 was 0.101 µM (active).

These molecules were tested against human CYP2D6, CYP2D6 (gene 1565) (UniProt P10635) (assay: NVS_ADME_hCYP2D6: NovaScreen (NVS) CYP450-related Enzyme Activity (ADME) Assay for human CYP2D6 (AID 2283107)).
Sequence of human CYP2D6, CYP2D6 (gene 1565) (P10635 whole entry, looked up): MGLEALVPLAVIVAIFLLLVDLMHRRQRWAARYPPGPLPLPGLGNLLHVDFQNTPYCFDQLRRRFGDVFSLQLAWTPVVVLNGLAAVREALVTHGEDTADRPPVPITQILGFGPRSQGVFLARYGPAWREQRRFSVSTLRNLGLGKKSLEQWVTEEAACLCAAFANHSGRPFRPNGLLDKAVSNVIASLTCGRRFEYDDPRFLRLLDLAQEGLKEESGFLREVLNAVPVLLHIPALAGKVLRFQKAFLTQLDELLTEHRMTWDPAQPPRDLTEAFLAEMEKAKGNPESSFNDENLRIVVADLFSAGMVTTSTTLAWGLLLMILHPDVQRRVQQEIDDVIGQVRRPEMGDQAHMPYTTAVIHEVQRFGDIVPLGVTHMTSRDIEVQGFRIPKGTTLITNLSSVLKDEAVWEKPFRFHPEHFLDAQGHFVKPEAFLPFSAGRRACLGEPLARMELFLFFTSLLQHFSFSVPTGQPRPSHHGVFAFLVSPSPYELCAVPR
Outline: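 Biochemical fluorescence assay, insect-cell-derived enzyme. Read at 1 h; inhibition taken from loss of signal against acetonitrile. Screened at 10 uM in duplicate, with concentration series for actives.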
`CCOP(=S)(OCC)Oc1ccc([N+](=O)[O-])cc1` was tested, and the outcome was “inactive”.
In the case of `Nc1c(Cl)cc([N+](=O)[O-])cc1Cl`, the outcome is reported as “inactive”.
In the case of `CCCCSP(=O)(SCCCC)SCCCC`, the outcome is reported as “inactive”.
`CCCOCC(=Nc1ccc(Cl)cc1C(F)(F)F)n1ccnc1` was tested, and the AC50 was 6.7 µM (active).

The molecules below were run against human CYP2C9, CYP2C9 (gene 1559) (UniProt P11712) (assay: NVS_ADME_hCYP2C9: NovaScreen (NVS) CYP450-related Enzyme Activity (ADME) Assay for human CYP2C9 (AID 2283108)).
Sequence of human CYP2C9, CYP2C9 (gene 1559) (P11712 whole entry, looked up): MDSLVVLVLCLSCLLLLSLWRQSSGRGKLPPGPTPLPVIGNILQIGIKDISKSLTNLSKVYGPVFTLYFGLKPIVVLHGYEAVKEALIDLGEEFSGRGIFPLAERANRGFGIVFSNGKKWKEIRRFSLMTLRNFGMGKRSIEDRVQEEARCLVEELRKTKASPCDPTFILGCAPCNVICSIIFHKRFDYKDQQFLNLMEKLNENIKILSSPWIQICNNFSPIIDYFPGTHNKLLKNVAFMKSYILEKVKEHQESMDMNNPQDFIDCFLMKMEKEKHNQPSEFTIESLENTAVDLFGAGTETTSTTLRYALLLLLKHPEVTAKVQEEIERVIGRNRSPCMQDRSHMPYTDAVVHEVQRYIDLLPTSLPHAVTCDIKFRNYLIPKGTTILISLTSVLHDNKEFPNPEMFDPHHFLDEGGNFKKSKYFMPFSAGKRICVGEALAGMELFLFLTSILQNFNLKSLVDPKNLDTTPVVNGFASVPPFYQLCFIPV
Outline: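 Cell-free assay of recombinant human CYP2C9 produced in Sf9 cells, with enzyme activity read by fluorescence intensity 0.75 h after compound addition. Loss of signal versus an acetonitrile negative control indicates inhibition. Primary screen used 10 uM in duplicate; actives were retested in concentration series.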
In the case of `CCOP(=S)(OCC)Oc1ccc([N+](=O)[O-])cc1`, the AC50 is reported as 2.62 µM (active).
In the case of `S=C1NCCN1`, the outcome is reported as “inactive”.
`CCOP(=S)(OCC)Oc1ccc2c(C)c(Cl)c(=O)oc2c1` was tested, and the AC50 was 0.798 µM (active).
With `Cc1cc(C2CC2)nc(Nc2ccccc2)n1` the AC50 was 7 µM (active).
For `FC(F)C(F)(F)OCC(Cn1cncn1)c1ccc(Cl)cc1Cl` (stereo not drawn), the AC50 was 2.91 µM (active).
`CC(C1CC1)C(O)(Cn1cncn1)c1ccc(Cl)cc1` (stereo not drawn) was tested, and the AC50 was 54.7 nM (active) and 47.4 nM (active).
With `O=[N+]([O-])c1cc(C(F)(F)F)c(Cl)c([N+](=O)[O-])c1Nc1ncc(C(F)(F)F)cc1Cl` the AC50 was 1.84 µM (active).
`C#CCC1=C(C)C(OC(=O)C2C(C=C(C)C)C2(C)C)CC1=O` (stereo not drawn) was tested, and the AC50 was 7.23 µM (active).
In the case of `C[Si](Cn1cncn1)(c1ccc(F)cc1)c1ccc(F)cc1`, the AC50 is reported as 1.04 µM (active).
For `CCOC(=O)CC(SP(=O)(OC)OC)C(=O)OCC` (stereo not drawn), the AC50 was 1.98 µM (active).
In the case of `CCCOCC(=Nc1ccc(Cl)cc1C(F)(F)F)n1ccnc1`, the AC50 is reported as 4.36 µM (active).
For `CCCSP(=O)(OCC)Oc1ccc(Br)cc1Cl` (stereo not drawn), the AC50 was 7.09 µM (active).
